In ChEMBL document CHEMBL1157539, “Thousands of chemical starting points for antimalarial lead identification” (Nature, 2010) one finds Inhibition data, which are given here for 40 compounds.

The first experiment deals with Plasmodium falciparum. Briefly: GSK_TCMDC: Inhibition of Plasmodium falciparum 3D7 in whole red blood cells, using parasite LDH activity as an index of growth. Test compounds present at 2uM. Format: functional.
By Inhibition is commonly meant the drop in the measured response relative to a control, in per cent. Read a low Inhibition as little suppression. On to `CCN(CC)CCCN(Cc1ccc(-c2ccc(C(F)(F)F)cc2)cc1)C(=O)Cn1c(SCc2cccc(F)c2F)cc(=O)c2ccccc21.O=C(O)C(O)C(O)C(=O)O`, for which the Inhibition is given as 87%.
Same read-out and setting: under `COc1cc(F)c2ncc(Cl)c(CCN3CCC(NCc4ccc5c(n4)NC(=O)CO5)CC3)c2c1.Cl` stands 89%.
As to `O=C(/C=C/c1ccc(Cl)c(Cl)c1)NC1CCN(CCCNC(=O)c2cccc(Cl)c2)CC1.O=C(O)C(F)(F)F`, the Inhibition amounted to 100%.
As to `O=C(/C=C/c1ccc(Cl)c(Cl)c1)NCCCCCN1CCC(NC(=O)Nc2ccc(F)c(F)c2)CC1`, the Inhibition is given as 99%.
On to `O=C(Nc1ccsc1)Nc1cccc(-c2ccc(-c3nc4cc(C(F)(F)F)ccc4[nH]3)cc2)c1`, for which the Inhibition was determined as 99%.
Still for that read-out and setting: to `c1ccc(Oc2ccc(Nc3ccnc(Nc4ccc(CN5CCOCC5)cc4)n3)cc2)cc1` belongs 92%.
As for `O=C(NCC1CC1)C1CCN(C(c2ccccc2)c2nc3ccccc3s2)CC1` (stereo unspecified), the Inhibition worked out at 92%.
For the compound `COc1cc2c(cc1N1CC(C)NC(C)C1)N(C(=O)c1ccc(-c3ccc(-c4ncc[nH]4)cc3C)cc1)CC2` (stereo unspecified), the Inhibition turned out to be 98%.
The same measure, in the same setting: under `O=C(Nc1ccc2c(c1)OCCO2)c1cc(-c2cccnc2)nc2ccc(Cl)cc12` stands 95%; under `Fc1ccc2[nH]c(-c3ccc(-c4cccc(CN5CCN(c6ccncc6)CC5)c4)cc3)nc2c1.O=C(O)C(F)(F)F`, 100%.
Turning to `FC(F)(F)c1cnc(Sc2nnc(-c3ccncc3)o2)c(Cl)c1`, the Inhibition turned out to be 96%.
Compound `O=[N+]([O-])c1cc(/C=N/Nc2nc3nonc3nc2Nc2ccc(F)cc2)c(Cl)cc1Cl` gave an Inhibition of 98%.
Take `COc1ccc(CN(C)CCCOc2ccc(NC(=O)c3cccc4c(=O)c5cccc(F)c5[nH]c34)cc2)cc1OC`: the Inhibition came to 100%.
The compound `COc1ccc2nccc([C@@H](O)CN3CCC(NCc4ccc5c(c4)oc(=S)n5C)CC3)c2c1.O=C(O)/C=C/C(=O)O` showed an Inhibition of 100%.
`COc1ccccc1C(=O)Nc1cccc(N2CCC(NCc3ccc(-n4cccn4)cc3)CC2)c1` showed an Inhibition of 86%.
As for `Cl.O=c1cc(NCCCCNCc2ccc(Br)c(Br)c2)[nH]c2ccccc12`, the Inhibition is recorded as 98%.
In turn, `Cc1cccc2nc(-c3ccc(-c4ccc(CN5CCN(c6cnccn6)CC5)cc4)s3)[nH]c12.O=C(O)C(F)(F)F` came in with an Inhibition of 94%.
The compound `CCc1cccc(OCC2CCCN(c3ccc(C(=O)NC4CC4)cn3)C2)c1` (stereo unspecified) had an Inhibition of 94%.
`Cc1ccc(O)cc1Nc1ccnc2cc(-c3ccncc3)ccc12.Cl` yielded an Inhibition of 100%.
`Cc1ccc(O)cc1C[C@@H]1C(=O)CC[C@@]2(C)[C@H]1CC[C@]2(C)O` displayed an Inhibition of 96%.
Compound `Cc1ccc(NC(=O)Nc2ccc(Br)cc2)cc1OCCN(C)C` yielded an Inhibition of 84%.
As to `CCNc1cc(C(=O)N[C@@H](Cc2ccccc2Cl)[C@H](O)CNC(C)CCCC(C)C)cc(N2CCCCS2(=O)=O)c1.Cl` (stereo partly specified), the Inhibition is 97%.
With `COc1c(C2=CCN(CCCCNC(=O)c3ccc(-c4ccc(C#N)cc4)cc3)CC2)ccc2c1CCCC2`, the Inhibition was determined as 94%.
`O=C(O)C(F)(F)F.O=S(=O)(NCCN1CCCC1)c1ccc(-c2ccc(CNCc3ccc(F)cc3)cc2)s1` showed an Inhibition of 100%.
On the same count and under the same terms, to `CCCNC[C@@H](O)[C@H](Cc1ccccc1)NC(=O)c1cc(NCC)cc(N2CCCCS2(=O)=O)c1.Cl` belongs 97%; to `CN1CCN(c2ccc(CNc3ccc4ncc(-c5ccc(OC(F)(F)F)cc5)n4n3)cc2)CC1`, 94%.

For another experiment, the system named is Plasmodium falciparum. In words: GSK_TCMDC: Inhibition of Plasmodium falciparum Dd2 in whole red blood cells, using parasite LDH activity as an index of growth. Test compounds present at 2uM. Format: functional.
In the case of `COc1ccc(C2C(C(=O)Nc3cc(Cl)c(OC)cc3OC)c3ccccc3C(=O)N2C)cc1` (stereo unspecified), the Inhibition stood at 98%.
Regarding `CC(NC(=O)c1ccc(O)c(-c2ccc(Cl)c(Cl)c2)c1)C(=O)NC1CCCCC1` (stereo unspecified), the Inhibition was 82%.
`CC(C)(C)SC1SC(SC(C)(C)C)C(OC(=O)c2ccccc2)C(OC(=O)c2ccccc2)C1OC(=O)c1ccccc1` (stereo unspecified) displayed an Inhibition of 45%.
Regarding `O=C(Nc1ccc(-c2nc3ccccc3[nH]2)cc1)c1ccc(N2CCCC2)c([N+](=O)[O-])c1`, the Inhibition was found to be 95%.
On to `Cc1cccc2nc(-c3ccc(-c4cccc(CN5CCC(N)C5)c4)s3)[nH]c12.O=C(O)C(F)(F)F` (stereo unspecified), for which the Inhibition was 78%.
In turn, `CCOC(=O)c1ccc(NC(=O)Nc2ccc(-c3ccc(-c4nc5ccccc5[nH]4)cc3)cc2)cc1` had an Inhibition of 100%.
In the case of `CCCC(C)NC(=O)[C@H](Cc1ccccc1)NC(=O)c1ccc(O)c(-c2ccc(OC)cc2)c1` (stereo partly specified), the Inhibition is 1%.
The compound `CCOCn1c(-c2ccccc2)cc2c3c(N)nc(N)nc3ccc21` displayed an Inhibition of 66%.
In turn, `Cc1ccc(Nc2nccc(NCC(O)c3cccc(F)c3)n2)cc1` (stereo unspecified) yielded an Inhibition of 26%.
The compound `O=C(CSc1nc2ccccc2c(=O)n1C1CC1)Nc1cc(C(F)(F)F)ccc1Cl` showed an Inhibition of 96%.
In turn, `c1ccc(C23NC(=Nc4nc5ccccc5[nH]4)NC2(c2ccccc2)NC(=Nc2nc4ccccc4[nH]2)N3)cc1` (stereo unspecified) gave an Inhibition of 89%.
The compound `NC(=O)c1ccsc1NC(=O)CNC(c1ccccc1)c1ccc(Cl)cc1` (stereo unspecified) yielded an Inhibition of 89%.
On the same count and under the same terms, under `O=C(COc1ccc(C(=O)c2ccccc2)cc1)Nc1nccs1` stands 18%; under `Cc1nc2c(-n3cc(Cn4ccnc4)c4ccccc43)ncnc2n1-c1ccc(Cl)cc1Cl`, 29%.
Still for that read-out and setting: under `CCN(CC)CCCN(Cc1ccc(-c2ccc(C(F)(F)F)cc2)cc1)C(=O)Cn1c(SCc2cccc(F)c2F)cc(=O)c2ccccc21.O=C(O)C(O)C(O)C(=O)O` stands 82%; under `COc1cc(F)c2ncc(Cl)c(CCN3CCC(NCc4ccc5c(n4)NC(=O)CO5)CC3)c2c1.Cl`, 19%; under `O=C(/C=C/c1ccc(Cl)c(Cl)c1)NC1CCN(CCCNC(=O)c2cccc(Cl)c2)CC1.O=C(O)C(F)(F)F`, 28%.
`O=C(/C=C/c1ccc(Cl)c(Cl)c1)NCCCCCN1CCC(NC(=O)Nc2ccc(F)c(F)c2)CC1` had an Inhibition of 4%.
Regarding `O=C(Nc1ccsc1)Nc1cccc(-c2ccc(-c3nc4cc(C(F)(F)F)ccc4[nH]3)cc2)c1`, the Inhibition is 36%.
In turn, `c1ccc(Oc2ccc(Nc3ccnc(Nc4ccc(CN5CCOCC5)cc4)n3)cc2)cc1` came in with an Inhibition of 38%.
Same read-out and setting: to `O=C(NCC1CC1)C1CCN(C(c2ccccc2)c2nc3ccccc3s2)CC1` (stereo unspecified) belongs 49%; to `COc1cc2c(cc1N1CC(C)NC(C)C1)N(C(=O)c1ccc(-c3ccc(-c4ncc[nH]4)cc3C)cc1)CC2` (stereo unspecified), 58%; to `O=C(Nc1ccc2c(c1)OCCO2)c1cc(-c2cccnc2)nc2ccc(Cl)cc12`, 27%.
Still for that read-out and setting: under `Fc1ccc2[nH]c(-c3ccc(-c4cccc(CN5CCN(c6ccncc6)CC5)c4)cc3)nc2c1.O=C(O)C(F)(F)F` stands 100%; under `FC(F)(F)c1cnc(Sc2nnc(-c3ccncc3)o2)c(Cl)c1`, 96%; under `O=[N+]([O-])c1cc(/C=N/Nc2nc3nonc3nc2Nc2ccc(F)cc2)c(Cl)cc1Cl`, 13%.
`COc1ccc(CN(C)CCCOc2ccc(NC(=O)c3cccc4c(=O)c5cccc(F)c5[nH]c34)cc2)cc1OC` had an Inhibition of 96%.
Compound `COc1ccc2nccc([C@@H](O)CN3CCC(NCc4ccc5c(c4)oc(=S)n5C)CC3)c2c1.O=C(O)/C=C/C(=O)O` yielded an Inhibition of 68%.
`COc1ccccc1C(=O)Nc1cccc(N2CCC(NCc3ccc(-n4cccn4)cc3)CC2)c1`: the Inhibition was 30%.
As to `Cl.O=c1cc(NCCCCNCc2ccc(Br)c(Br)c2)[nH]c2ccccc12`, the Inhibition was determined as 14%.
Consider `Cc1cccc2nc(-c3ccc(-c4ccc(CN5CCN(c6cnccn6)CC5)cc4)s3)[nH]c12.O=C(O)C(F)(F)F`, for which the Inhibition stood at 42%.
The same measure, in the same setting: under `CCc1cccc(OCC2CCCN(c3ccc(C(=O)NC4CC4)cn3)C2)c1` (stereo unspecified) stands 73%; under `Cc1ccc(O)cc1Nc1ccnc2cc(-c3ccncc3)ccc12.Cl`, 84%.
`Cc1ccc(O)cc1C[C@@H]1C(=O)CC[C@@]2(C)[C@H]1CC[C@]2(C)O`: the Inhibition was 0%.
`Cc1ccc(NC(=O)Nc2ccc(Br)cc2)cc1OCCN(C)C` yielded an Inhibition of 15%.
Consider `CCNc1cc(C(=O)N[C@@H](Cc2ccccc2Cl)[C@H](O)CNC(C)CCCC(C)C)cc(N2CCCCS2(=O)=O)c1.Cl` (stereo partly specified), for which the Inhibition was found to be 62%.
On the same count and under the same terms, to `COc1c(C2=CCN(CCCCNC(=O)c3ccc(-c4ccc(C#N)cc4)cc3)CC2)ccc2c1CCCC2` belongs 82%; to `O=C(O)C(F)(F)F.O=S(=O)(NCCN1CCCC1)c1ccc(-c2ccc(CNCc3ccc(F)cc3)cc2)s1`, 44%; to `CCCNC[C@@H](O)[C@H](Cc1ccccc1)NC(=O)c1cc(NCC)cc(N2CCCCS2(=O)=O)c1.Cl`, 74%.
On the same count and under the same terms, under `CN1CCN(c2ccc(CNc3ccc4ncc(-c5ccc(OC(F)(F)F)cc5)n4n3)cc2)CC1` stands 87%.
